Compound activity deposited in PubChem by several laboratories.
LANA-H2B inh: blocks KSHV LANA binding to histone H2A/H2B | Q9QR71 | cell-free LANA-H2A/H2B peptide, fluorescence polarization | inhibition, % (no concentration beside the values) | actives 0.6% (n = 320,000) | AID 2629; in the data active means inhibition mostly above about 10%, no sharp cut-off; inactive means mostly below about 6.7%
RTF Ca sens act: increases calcium sensitivity of human cardiac regulated thin filaments. AID 493008. actives 0.24% (n = 340,000). IANBD-labeled TnC RTF fluorescence at EC20 calcium; 0% EC20 calcium, 100% full calcium. activation, % at 7.2 µM. P19429+P45379;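 active means activation above the mean over all tested compounds plus 3 SD, cut at about 30% in these data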;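 further: rise in fluorescence read as greater calcium sensitivity of cardiac thin filaments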
Keap1 Nrf2 FP: Keap1-Nrf2 (human) interaction inhibition. Q14145. Keap1 Kelch-Nrf2 peptide fluorescence polarization, 1536-well. inhibition, % at 9.4 µM. actives 0.15% (n = 340,000). AID 504523; in the data active means inhibition above about 12%;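 further: human Keap1 Kelch domain with fluorescein labeled Nrf2 9mer peptide probe; 0% = neutral control wells and 100% = peptide positive control; higher means more block of Keap1 binding to Nrf2 peptide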
LANA DNA inh: inhibitors of KSHV LANA C-terminal domain DNA binding. MBP-C-LANA/FAM-LBS DNA binding, fluorescence polarization. inhibition, % at 9 µM. actives 0.078% (n = 340,000);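 active means highest replicate inhibition at or above 60% at 9 µM, even if other replicates fall short; inactive means all replicates below 60% inhibition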;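 further: 0% = neutral control wells and 100% = 4 µM acridine orange control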
RTF Ca sens inh: cardiac RTF calcium desensitization. P19429+P45379. IANBD-labeled cardiac RTF, Ca2+ fluorescence. inhibition, % at 7.15 µM. actives 0.12% (n = 340,000). AID 493244;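 active means inhibition above the mean inhibition of all tested compounds plus 3 SD, cut at about 17% in these data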;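 further: assay run at fixed EC70 calcium of 1.6 mM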
* marks the source's active call; other numbers are inactive results; i = inactive; . = no result given; + = active, no number; ! = not active in a repeat. Only some compounds are listed: those with a hit (about 0.99% of all), similar ones and a draw of the others.

SMILES	LANA-H2B inh	RTF Ca sens act	Keap1 Nrf2 FP	LANA DNA inh	RTF Ca sens inh
COc1cc(C(=O)Nc2ccc(NC(=O)C(C)C)nc2)cc(OC)c1OC	15*	6	2	-1	-6
O=C(CC1SC(N2CCOCC2)=NC1=O)Nc1ccc(Cl)c(C(F)(F)F)c1 (stereo unspecified)	22*	-5	-4	0	5
O=C(Cn1ncc2c([nH]c3ccccc32)c1=O)Nc1cccnc1	2	4	-1	-2	6
COc1ccccc1N(O)C1CC(=O)N(c2ccc(F)cc2)C1=O (stereo unspecified)	2	8	1	-1	-3
CC(=O)c1ccc(C(=O)Nc2sc3c(c2C(N)=O)CCN(Cc2ccccc2)C3)cc1	-26	102*	-4	9	-160
COc1ccc(-c2nc3ccccc3c(=O)n2CCCN2CCOCC2)cc1	16*	-1	-5	-1	5
Fc1cccc(F)c1-n1c(CN2CCCC2)csc1=S	33*	-5	-4	1	3
Cc1ccc(/C=C2\C(=N)N3N=C(CC(=O)N4CCOCC4)SC3=NC2=O)o1	18*	-3	-3	3	-1
O=C1CCCC(O)=C1C=Nc1ccc(O)cc1	17*	9	-1	1	0
Cc1nc(CSc2ccc(Cl)cc2)cc(N2CCOCC2)n1	5	-3	-5	0	3
O=C(CN1C(=O)NC(Cc2c[nH]c3ccccc23)C1=O)Nc1cccc(S(=O)(=O)N2CCOCC2)c1 (stereo unspecified)	25*	2	-7	1	-10
O=C(N/N=C/c1ccc(OCC(=O)N2CCCCC2)cc1)c1ccccc1	0	3	5	-1	-3
COc1ccc(CCN(Cc2ccccn2)C(=S)Nc2ccc(C)cc2)cc1OC	2	1	3	-1	-6
CC(C)(C)NC(=O)/C(=C\c1ccc(Br)cc1)NC(=O)c1cccs1	7	-1	-3	0	-4
COc1ccc(OCC(=O)N2c3ccc(C)cc3C3CN(C)CCC32)cc1 (stereo unspecified)	25*	-2	-2	-1	-1
COCCCNC(=O)CN(c1cc(OC)ccc1OC)S(=O)(=O)c1ccccc1	19*	9	-5	0	5
CCN(C(=O)CN1CCCC(C)C1)c1c(N)n(Cc2ccccc2)c(=O)[nH]c1=O (stereo unspecified)	13*	-9	-3	-2	-1
C[C@@H](NC(=O)c1[nH]cnc1C(=O)Nc1nccs1)c1ccccc1	3	-3	-2	-1	-5
CC/C(=N\NC(=O)CSCc1ccccc1Br)c1ccc2c(c1)OCCO2	-4	-3	0	0	-6
CCN(C[C@H]1N[C@@](CC)(C(=O)OC)[C@H]2C(=O)N(Cc3ccccc3)C(=O)[C@@H]12)S(=O)(=O)c1ccc(C)cc1	+	0	-5	-1	-2
O=C1CC(c2c[nH]c3ccccc23)C(=O)N1 (stereo unspecified)	30*	4	4	2	-2
CCCCNC(=O)c1ccc(SCC(=O)N(CC)CC)c([N+](=O)[O-])c1	79*	-3	-6	0	-2
CN1CC=C2C(C#N)=C(N)C(C#N)(C#N)C(CCc3ccccc3)C2C1 (stereo unspecified)	2	35*	20*	51	-28
COc1cc(C2C=C(c3cccs3)Nc3ncnn32)cc(OC)c1OC (stereo unspecified)	.	386*	88*	121*	-497
CS(=O)(=O)c1ccc(Cl)c(NC(=O)COC(=O)C23CC4CC(CC(C4)C2)C3)c1	.	3	-3	1	-4
SMILES	LANA-H2B inh	RTF Ca sens act	Keap1 Nrf2 FP	LANA DNA inh	RTF Ca sens inh
Cc1ccc(N=Cc2sc(O)c3ccccc23)c(C)c1	-10	49*	-7	0	-15
O=C(NC(=S)NCc1ccccc1)C1CC1	16*	.	-2	0	.
C[C@H](NC(N)=O)C(=O)Nc1ccc(OCc2ccccc2)cc1	12*	-1	1	-1	-6
CCC1(c2ccccc2)NC(=O)N(CC(=O)NCc2ccccc2OC)C1=O (stereo unspecified)	0	-9	7	0	-1
CCn1cnc2cc(NS(=O)(=O)c3ccc(OC)c(OC)c3)ccc21	-3	-5	-2	0	1
CC(C)(CO)C(O)C(=O)NCCCO (stereo unspecified)	5	0	3	-5	-9
COC(=O)c1cc(NC(=O)CC2C(=O)NCCN2C(=O)c2ccccc2)cc(C(=O)OC)c1 (stereo unspecified)	-3	7	-2	-1	-8
CCOC(=O)c1c(NC(=O)CSc2nnc(-c3cccc(C)c3)n2CC)sc(C(C)=O)c1C	-2	3	-8	-3	-5
CC1=CC(=C(C#N)c2nc3ccccc3s2)C=C(C)N1c1ccc(F)cc1	0	110*	-2	-3	-7
COc1ccc(OC)c(-c2nn(-c3ccccc3)cc2C(=O)N2CCc3ccccc3C2)c1	+	4	1	-1	1
O=C(N/N=C/c1ccc(OCC(=O)N2CCCC2)cc1)C(=O)NC1CC1	26*	-7	3	-1	5
Cn1ccnc1C(=O)C1CCCN(Cc2cn[nH]c2-c2ccc(-c3ccccc3)cc2)C1 (stereo unspecified)	18*	-1	1	2	-2
O=S(=O)(c1ccc2nnn(O)c2c1)N1CCOCC1	2	2	-6	1	1
CCN(CC)CCCNC(=O)c1cc(-c2ccc(Cl)c(Cl)c2)on1	19*	2	-3	-1	-7
COc1ccc(N(C(=O)c2snc(C(N)=O)c2N)C(C(=O)NC2CCCCC2)c2ccc(F)cc2)c(OC)c1 (stereo unspecified)	18*	-5	2	0	2
CC(=O)c1ccc2c(c1)C1C=CCC1C(c1ccncc1)N2 (stereo unspecified)	-6	1	-6	3	-6
CN(CC(=O)NCCCN1CCOCC1)S(=O)(=O)c1ccc(F)cc1	-2	1	3	0	-3
CCOC(=O)C(c1ccccc1)C(Nc1ccc(F)cc1)c1ccccn1 (stereo unspecified)	21*	-9	-1	1	2
Cc1cccnc1Nc1nc(-c2ccccc2)cs1	23*	-4	0	-2	-4
CN(C)/C=C1\C=C2C(=O)c3ccccc3N2C1=O	150*	+	+	+	i
Cc1ccc(CNC(N)=S)cc1	-1	2	-2	8	11
CCCCC[C@H](O)/C=C/[C@H]1[C@H](O)CC(=O)[C@@H]1CCCCCCC(=O)O	-3	.	.	.	.
COc1ccc(NC(=O)COC(=O)C23CC4CC(CC(Cl)(C4)C2)C3)c(OC)c1	171*	-1	-4	0	-13
CCOc1cc(C(=O)Nc2nnc(S(=O)(=O)N3CCOCC3)s2)cc(OCC)c1OCC	1	-4	-1	0	0
